Data on 4 molecules can be found in PubChem BioAssay.

“And” between values parts separate entries of the source, which are not always exact repeats. Equal entries are not always repeated. The source made the active and inactive calls. Unless noted, the rule behind the calls is not given here.

A short description of experiment [1]: compounds binding Alexa647 anti-His antibody – biochemical, small-molecule microarray, 635 nm fluorescence, artefact control for SMM control protein annotation, primary screen (AID 1128).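 Note: score merges feature fluorescence with signal-to-noise for each printed compound spot.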 As to conditions: higher = more signal.
For experiment [2], the system named is Human papillomavirus type 1a E7 protein (residues 1-88). The experiment is described as follows: HPV1a E7 small-molecule binders, primary screen, biochemical, small-molecule microarray, residues 1-88, 635 nm (AID 1129). As to conditions: small-molecule microarray binding, fluorescence 635 nm; higher = more signal.
The target of experiment [3] is Focal adhesion kinase 1 (Homo sapiens) (UniProt Q05397). Briefly: PTK2 protein binding on printed compound slides – biochemical, small-molecule microarray, 635/667 nm fluorescence, BSA, DTT, primary screen (AID 1130).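 Note: composite of spot emission at 667 nm and signal to noise over triplicate slides.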 As to conditions: 635 nm fluorescence, higher = more signal.
Focal adhesion kinase 1 (Homo sapiens), sequence (Q05397 whole entry, looked up): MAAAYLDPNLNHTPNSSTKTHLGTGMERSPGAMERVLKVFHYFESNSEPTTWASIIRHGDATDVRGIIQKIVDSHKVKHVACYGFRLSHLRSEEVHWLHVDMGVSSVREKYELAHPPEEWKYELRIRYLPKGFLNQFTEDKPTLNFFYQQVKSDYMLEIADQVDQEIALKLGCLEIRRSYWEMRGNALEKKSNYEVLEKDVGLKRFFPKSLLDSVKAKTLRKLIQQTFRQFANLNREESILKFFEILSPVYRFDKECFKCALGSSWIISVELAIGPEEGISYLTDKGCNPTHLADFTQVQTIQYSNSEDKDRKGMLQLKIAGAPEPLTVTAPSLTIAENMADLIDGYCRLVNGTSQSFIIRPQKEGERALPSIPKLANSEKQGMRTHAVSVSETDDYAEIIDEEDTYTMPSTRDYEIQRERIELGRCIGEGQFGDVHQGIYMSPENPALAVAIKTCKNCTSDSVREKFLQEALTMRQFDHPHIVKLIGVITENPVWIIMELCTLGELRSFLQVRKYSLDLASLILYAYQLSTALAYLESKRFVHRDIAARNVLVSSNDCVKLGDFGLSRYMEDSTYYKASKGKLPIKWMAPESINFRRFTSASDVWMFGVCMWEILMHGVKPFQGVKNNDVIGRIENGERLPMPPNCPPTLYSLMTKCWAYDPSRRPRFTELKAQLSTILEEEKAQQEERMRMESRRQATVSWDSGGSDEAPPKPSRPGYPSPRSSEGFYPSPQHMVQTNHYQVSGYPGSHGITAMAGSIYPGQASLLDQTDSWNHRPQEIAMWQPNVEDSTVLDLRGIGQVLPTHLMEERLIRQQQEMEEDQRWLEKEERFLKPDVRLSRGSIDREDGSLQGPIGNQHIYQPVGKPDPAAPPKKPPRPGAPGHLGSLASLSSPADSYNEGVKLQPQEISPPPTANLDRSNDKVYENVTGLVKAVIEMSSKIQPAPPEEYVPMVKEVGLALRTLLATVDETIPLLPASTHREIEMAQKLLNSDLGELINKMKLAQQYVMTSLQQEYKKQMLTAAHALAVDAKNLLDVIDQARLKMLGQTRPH
Experiment [4] deals with Fibrinogen (Alexa647-labelled). Briefly: Alexa647-fibrinogen binding to printed small molecules – biochemical, small-molecule microarray, 635/667 nm fluorescence, artefact control for SMM control-protein annotation, profiling panel (AID 1131).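 Note: z-score merges 667 nm fluorescence with per-spot signal-to-noise over triplicate slides.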 As to conditions: fibrinogen-A647 binding fluorescence, higher = more signal.
Experiment [5] has as its target Follistatin (Homo sapiens) (UniProt P19883). The experiment is described as follows: FST protein binding to printed compounds – biochemical, small-molecule microarray, 635/667 nm fluorescence, primary screen (AID 1132). As to conditions: 635 nm fluorescence, higher = more signal.
In experiment [6] the target is Fibroblast growth factor 2 (Homo sapiens) (UniProt P09038). The experiment is described as follows: basic fibroblast growth factor binding to printed compounds – biochemical, small-molecule microarray, 635/667 nm fluorescence, primary screen (AID 1133). As to conditions: FGF2, fluorescence 635/667, higher = more signal.
Fibroblast growth factor 2 (Homo sapiens), sequence (P09038 whole entry, looked up): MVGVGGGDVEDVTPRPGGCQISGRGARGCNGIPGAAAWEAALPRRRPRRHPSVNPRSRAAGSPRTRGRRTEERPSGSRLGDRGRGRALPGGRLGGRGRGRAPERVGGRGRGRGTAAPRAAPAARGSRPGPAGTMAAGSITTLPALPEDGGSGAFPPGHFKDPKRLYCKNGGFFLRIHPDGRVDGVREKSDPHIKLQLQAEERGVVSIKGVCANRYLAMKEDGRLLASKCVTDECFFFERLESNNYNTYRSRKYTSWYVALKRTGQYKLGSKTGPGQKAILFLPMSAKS
Experiment [7] can be described thus: JC-1 mitochondrial potential readout, lung cancer cells – cell-based, A549, JC-1 fluorescence, basal, 24 h, 100 nL, profiling panel (AID 1138).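 Note: A549 lung adenocarcinoma cells under basal conditions with no added stimulus; test concentration not given here.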 As to conditions: higher = more signal.
Experiment [8] has as its system Lefty1. Briefly: Lefty1 protein binding to printed compounds – biochemical, small-molecule microarray, 635/667 nm fluorescence, primary screen (AID 1139). As to conditions: fluorescence 635/667, higher = more signal.
For experiment [9], the system named is wheat germ agglutinin (Triticum aestivum), Alexa647-labelled. Briefly: Alexa647-WGA lectin binding to printed small molecules – biochemical, small-molecule microarray, 635/667 nm fluorescence, artefact control for SMM control-protein annotation, profiling panel (AID 1140).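 Note: score merges 667 nm feature emission with signal to noise over triplicate slides.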 As to conditions: WGA-A647 binding, 635 nm fluorescence, higher = more signal.
Experiment [10] has as its target Luciferin 4-monooxygenase (Photinus pyralis) (UniProt P08659). Briefly: inhibition of purified Photinus pyralis luciferase – biochemical, luminescence, purified enzyme, 2006 set, primary screen (AID 1141).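 Note: cell-free assay with purified firefly luciferase at 100 ng per well in PBS; test concentration not given here.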 As to conditions: purified firefly luciferase, SteadyGlo luminescence, 30 min; higher = more signal, called active from +8 up or from −8 down.
Experiment [11] has as its system Wnt5a (protein binding on small-molecule microarray). Briefly: small molecules binding Wnt5a protein – biophysical, small-molecule microarray, 635/667 nm fluorescence, primary screen (AID 1142).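 Note: fluorescence read at 667 nm with signal to noise per printed feature.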 As to conditions: 635 nm fluorescence, higher = more signal.
The nature of experiment [12]: ATP-based viability of Huh7 replicon cells – cell-based, CellTiter-Glo luminescence, basal, 48 h, cytotoxicity control for HCV replication inhibitor project, primary screen (AID 1143).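 Note: Huh7 hepatoma cells carrying a hepatitis C replication reporter with no stimulus; test concentration not given here.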 As to conditions: higher = more signal, called active from +8 up or from −8 down.
A short description of experiment [13]: Pseudomonas biofilm growth suppression – PAO1 strain, BacTiter-Glo luminescence, LB-PBS, primary screen (AID 1144). As to conditions: P. aeruginosa PAO1 biofilm, 12 h, higher = more signal.
A short description of experiment [14]: basal CRE-LacZ reporter activity in PC12 – cell-based, unstimulated, primary screen (AID 1145). As to conditions: no forskolin, luminescence, 4.5 h, higher = more signal, called active from +8 up or from −8 down.
Experiment [15] in a line: forskolin-driven CRE-LacZ activity in PC12 – cell-based, CRE-LacZ reporter, forskolin-stimulated, primary screen (AID 1146).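 Note: PC12 cells with 6xCRE LacZ reporter stimulated by forskolin 10 µM; beta-galactosidase reporter signal reflecting CREB driven transcription.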 As to conditions: luminescence, 4.5 h, higher = more signal, called active from +8 up or from −8 down.
For experiment [16], the target named is Streptavidin (Streptomyces avidinii) (UniProt P22629). The experiment is described as follows: compounds binding control protein streptavidin – biophysical, small-molecule microarray, 635/667 nm fluorescence, artefact control for SMM compound annotation, primary screen (AID 1147).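 Note: signal reflects streptavidin binding to arrayed compounds as a control protein.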 As to conditions: higher = more signal.
Streptavidin (Streptomyces avidinii), sequence (P22629 whole entry, looked up): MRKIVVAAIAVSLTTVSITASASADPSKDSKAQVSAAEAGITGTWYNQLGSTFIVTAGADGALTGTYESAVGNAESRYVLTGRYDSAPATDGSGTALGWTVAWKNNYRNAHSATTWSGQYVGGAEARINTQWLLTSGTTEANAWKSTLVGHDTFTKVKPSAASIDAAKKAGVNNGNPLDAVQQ
A short description of experiment [17]: probe aInhba binding on compound microarray – biochemical, small-molecule microarray, 635/667 nm fluorescence, primary screen (AID 1148).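 Note: score merges 667nm spot fluorescence with signal-to-noise for antibody binding to printed compounds.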 As to conditions: higher = more signal.
Experiment [18] has as its target Torsin-1A (Homo sapiens) (UniProt O14656). Briefly: TOR1A wild-type binding on microarray – cell lysate, small-molecule microarray, lysate, 635/667 nm, primary screen (AID 1149). As to conditions: COS7 hTOR1A-WT lysate, 635 nm fluorescence, higher = more signal.
Experiment [19] has the same target. Briefly: torsin A mutant lysate binding on microarrays – cell lysate, small-molecule microarray, COS7 lysate, 635/667 nm fluorescence, primary screen (AID 1150).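 Note: score pools 667 nm emission and signal to noise measuring lysate protein binding.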 As to conditions: COS7 hTOR1A mutant lysate, 635 nm fluorescence, higher = more signal.
Experiment [20] concerns Sonic hedgehog protein (Shh). Briefly: Sonic hedgehog microarray binding compounds – biochemical, small-molecule microarray, 635/667 nm fluorescence, primary screen (AID 1151).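 Note: Shh protein binding to compounds spotted on small-molecule microarray slides; score combines spot fluorescence intensity with signal-to-noise across triplicate slides.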 As to conditions: 635 nm fluorescence, higher = more signal.

Torsin-1A (Homo sapiens), sequence (O14656 whole entry, looked up): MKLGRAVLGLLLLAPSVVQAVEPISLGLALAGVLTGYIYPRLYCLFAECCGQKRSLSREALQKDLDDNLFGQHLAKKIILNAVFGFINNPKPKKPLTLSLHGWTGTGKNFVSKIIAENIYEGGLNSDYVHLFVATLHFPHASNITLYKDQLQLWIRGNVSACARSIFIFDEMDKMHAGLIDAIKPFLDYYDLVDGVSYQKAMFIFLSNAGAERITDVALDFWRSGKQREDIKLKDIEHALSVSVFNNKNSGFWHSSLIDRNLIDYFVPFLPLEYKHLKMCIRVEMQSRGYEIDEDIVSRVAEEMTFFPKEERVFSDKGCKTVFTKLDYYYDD
Follistatin (Homo sapiens), sequence (P19883 whole entry, looked up): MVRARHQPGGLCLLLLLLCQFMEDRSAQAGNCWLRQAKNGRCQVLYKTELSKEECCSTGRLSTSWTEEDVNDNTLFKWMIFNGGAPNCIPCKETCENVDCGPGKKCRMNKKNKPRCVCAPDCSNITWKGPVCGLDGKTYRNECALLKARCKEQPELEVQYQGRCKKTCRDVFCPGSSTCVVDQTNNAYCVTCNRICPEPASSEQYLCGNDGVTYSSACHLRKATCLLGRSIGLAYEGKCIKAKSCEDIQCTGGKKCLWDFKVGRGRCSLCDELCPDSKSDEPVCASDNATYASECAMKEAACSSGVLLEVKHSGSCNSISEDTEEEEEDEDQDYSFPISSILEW
Luciferin 4-monooxygenase (Photinus pyralis), sequence (P08659 whole entry, looked up): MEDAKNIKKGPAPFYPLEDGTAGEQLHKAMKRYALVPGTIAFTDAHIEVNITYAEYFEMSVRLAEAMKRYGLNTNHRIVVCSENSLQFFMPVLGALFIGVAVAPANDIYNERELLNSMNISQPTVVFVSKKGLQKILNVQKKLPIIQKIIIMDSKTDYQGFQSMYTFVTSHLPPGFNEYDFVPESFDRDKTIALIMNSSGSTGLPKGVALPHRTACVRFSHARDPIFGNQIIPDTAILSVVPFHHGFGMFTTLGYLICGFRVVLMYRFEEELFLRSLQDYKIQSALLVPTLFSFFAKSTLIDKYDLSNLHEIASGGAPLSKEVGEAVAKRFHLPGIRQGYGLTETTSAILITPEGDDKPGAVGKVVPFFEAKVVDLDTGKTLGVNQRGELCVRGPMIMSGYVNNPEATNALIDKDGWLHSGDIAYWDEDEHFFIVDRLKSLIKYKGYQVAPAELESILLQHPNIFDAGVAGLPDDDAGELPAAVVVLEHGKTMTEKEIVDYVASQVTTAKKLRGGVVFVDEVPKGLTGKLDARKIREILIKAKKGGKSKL

`Cc1ccc(S(=O)(=O)N[C@H]2COC(=O)[C@@H](Cc3ccccc3)NC(=O)[C@@H](C)COC(=O)CC=C[C@@H]2C)cc1`: the composite z-score is -0.619 and 1.81 in experiment [1]; -0.95 and -0.164 in experiment [2]; -0.282 and 0.116 in [3]; -0.747 and -0.0169 in experiment [4]; 1.18 and 0.825 in experiment [5]; 0.575 and 0.462 in experiment [6]. Further, the composite z-score is 0.678 and 0.882 in [8]; -0.892 and -0.0489 in experiment [9]; 0.089 and 0.0949 in [11]; -0.236 and -0.154 in experiment [16]; -0.234 and -0.158 in [17]; 0.143 and 0.354 in [18]. The composite z-score is 0.254 and 0.289 in experiment [19]; 1.07 and 1.29 in experiment [20]. The z-score in experiment [7] is 0.636 and -1.01; in experiment [10] it was -0.287 (inactive) and -0.431 (inactive); in experiment [12], 0.0143 (inactive) and -1.15 (inactive); in experiment [13] it was -0.166 (inactive) and -1.8 (inactive); in [14] it was -0.746 (inactive) and 0.834 (inactive); in [15] it was -0.899 (inactive) and -0.0204 (inactive).

Consider `C=CCN(CCCC)C(=O)C1N(C(C)(C)CO)C(=O)C2C(C(=O)O)C3C=CC21O3` (stereo not given), for which the composite z-score is -0.767 and -0.57 in experiment [1]; -1.26 and -1.35 in experiment [2]; -0.909 and -1.23 in experiment [3]; -4.07 and -1.59 in experiment [4]; -2.17 and -2.38 in [5]; -1.42 and -1.18 in experiment [6]. Moreover, the composite z-score was -1.93 and -1.64 in experiment [8]; -0.788 and -0.799 in experiment [9]; -1.3 and -0.176 in [11]; -1.54 and -1.29 in experiment [16]; -0.208 and -0.157 in experiment [17]; -2.92 and -2.18 in experiment [18]. Besides, the composite z-score was -2.77 and -2.67 in experiment [19]; -1.07 and -0.475 in experiment [20]. Moreover, the z-score is -0.628 and -0.501 in experiment [7]; 1.12 (inactive) and 0.853 (inactive) in experiment [10]; 0.194 (inactive) and -0.11 (inactive) in experiment [12]; 0.264 (inactive) and 1.42 (inactive) in [13]; -0.627 (inactive) and -0.611 (inactive) in experiment [14]; -0.414 (inactive) and -0.388 (inactive) in [15].

Regarding `Cc1cc2c(nc1C)CCCN2CC(O)CN1CCCc2nc(-c3ccc(Br)cc3)ccc21` (stereo not given), the composite z-score in experiment [1] was 1.48 and 2.06; in experiment [2] it was 1.15 and 1.16; in experiment [3] it was 1.08 and 1.26; in experiment [4], 0.887 and 0.695; in experiment [5], 1.27 and 1.29; in [6] it was 0.953 and 0.871. In addition, the composite z-score in [8] is 1.34 and 0.844; in experiment [9], 1.15 and 1.36; in experiment [11] it was 0.573 and 1.08; in experiment [16], 1.4 and 1.8; in experiment [17] it was 0.496 and 0.639; in experiment [18], 0.501 and 0.62. Besides, the composite z-score is 0.797 and 0.251 in [19]; 1.13 and 1.11 in experiment [20]. For the same molecule, the z-score in experiment [7] is -0.118 and 1.8; in experiment [10] it was -0.104 (inactive) and -0.176 (inactive); in experiment [12], -0.721 (inactive) and -1.07 (inactive); in [13], -0.0664 (inactive) and 0.806 (inactive); in experiment [14], 0.0167 (inactive) and 0.382 (inactive); in experiment [15], -0.362 (inactive) and -0.274 (inactive).

As for `C[N+](C)(C)CCCCNC(=O)[C@H]1C[C@H]2C(=O)N[C@@H](CCCC[N+](C)(C)C)C(=O)N2[C@H]1c1cccc(OCCO)c1`, the composite z-score is 1.98 and 1.03 in [1]; -0.166 and 0.848 in experiment [2]; -0.389 and -0.117 in experiment [3]; -0.816 and -0.179 in experiment [4]; 1.49 and 1.53 in experiment [5]; 1.93 and 1.73 in experiment [6]. For the same molecule, the composite z-score in experiment [8] was 1.75 and 1.59; in experiment [9], -1.07 and 1.04; in experiment [11], 0.949 and 0.646; in experiment [16], -0.853 and -0.0338; in experiment [17] it was -0.025 and 0.0631; in experiment [18] it was -1.08 and 1.03. Further, the composite z-score was -0.879 and 2.09 in experiment [19]; 2.21 and 2.31 in [20]. Also, the z-score in experiment [7] is -0.59 and -0.114; in experiment [10], 0.254 (inactive) and 0.0887 (inactive); in experiment [12], -0.0036 (inactive) and -0.177 (inactive); in experiment [13], -0.281 (inactive) and 0.741 (inactive); in experiment [14], -0.667 (inactive) and -0.268 (inactive); in [15], -0.393 (inactive) and -0.441 (inactive).
